Nrf2 inh = blocks Nrf2 signaling. Potency, µM (doses to about 46 µM), without a hit: top-dose activity change, negative = inhibition, most hits filed as inhibitors. A549 ARE-Fluc reporter, luciferase luminescence, 18-24 h. 360,000 tested, 2.1% active. AID 504444; also: % is scaled to controls: 0 for no effect and ±100 for the full control effect; nearly all actives have a fitted effect of over 60% in size
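Concentration-response testing used A549 ARE_Fluc cells at 5000 cells/well. Following an 18-24 h compound incubation, viability was read by fluorescence (Ex 405/Em 525) and luciferase output by luminescence.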
TGFb inhibitor = inhibitors of TGF-b signaling; HepG2 CAGA-GFP TGF-b/SMAD3 reporter, GFP fluorescence, 18 h; TGF-beta stimulated, 500 pg/mL final; Potency, µM (top dose mostly 46.1 µM), for the others: at the top dose activity, negative = inhibition, actives largely listed as inhibitors; AID 588855; 410,000 tested, 1.2% active; also: % is scaled to controls: 0 for no effect and ±100 for the full control effect; nearly all actives have a fitted effect of over 65% in size
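Inhibition was scored as loss of TGF-beta-induced (500 pg/mL final, 18 hours, 37 degrees C) GFP in HEPG2 cells carrying a CAGA-GFP reporter, in DMEM with 1% FBS. Well GFP was summed per cell; Activity was normalised to unstimulated and stimulated DMSO wells, then concentration-response fitting.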
A549 viability = A549 cytotoxicity, counter-screen for Nrf2 inhibitors. AID 504648. 390,000 tested, 0.16% active. Potency, µM (top dose mostly 46 µM), without a hit: at the highest dose activity change, negative = cytotoxicity, actives largely listed as inhibitors. A549 ARE-Fluc cells, CellTiter-Fluor viability, 18-24 h; also: % is scaled to controls: 0 for no effect and ±100 for the full control effect
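A549 ARE_Fluc cells in 5% FBS OPTI-MEM were exposed to compounds in concentration-response for 18-24 h at 37 deg C. Viability was read by CellTiter-Fluor fluorescence (Ex 405/Em 525) after 30 min, before the luciferase read.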
HepG2 viability = kills HepG2 cells in TGF-b inhibitor counter-screen; HepG2 CAGA-GFP viability, ATP luminescence, 18 h; AID 588856; Potency, µM (series often up to 46.1 µM), without a hit: top-dose activity change, negative = cytotoxicity, usual class: cytotoxic; 410,000 tested, 0.76% active
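HepG2 CAGA-GFP cells (1000/well, DMEM with 1% FBS) received compound, then TGF-beta at 500 pg/mL final, and were incubated 18 hours at 37 degrees C. Viability was read by CellTiter-Glo luminescence. Media-only wells were set as complete cell-killing and DMSO as no toxicity.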
Nrf2 ARE act = activators of Nrf2 (ARE) signaling; AREc32 ARE-luciferase reporter (MCF7-derived line), luminescence, 24 h; Potency, µM (titrated, usually from 46.1 µM), without a hit: at the top dose activation, actives largely listed as activators; 410,000 tested, 0.31% active; AID 624171; also: % of control where 0% means no effect; nearly all actives have a fitted effect of over 65% in size
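Steps: seed AREc32_Fluc cells (1000/well, 5% FBS OPTI-MEM); incubate overnight at 37 deg C; add 23 nL compound; incubate 24 hr; add Steady-Glo; hold 30 min RT; read luminescence.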
Numbers without * were called inactive; ? = inconclusive; nt = no result given. Shown are actives, neighbours in structure and some others; about 3.6% of the full set was active somewhere. Calls follow the shape of the dose curve; as a rule, active = well fitted curve in the direction sought with a large enough effect; inconclusive = small, poorly fitted or top-dose-only effect, or another doubt; inactive = no such curve, though single readings can be large; an effect the other way counts as inactive or inconclusive. Potency is read from the fitted curve at half-maximal effect.

SMILES	Nrf2 inh	TGFb inhibitor	A549 viability	HepG2 viability	Nrf2 ARE act
O=C(Cn1nnc(-c2ccccc2F)n1)NCc1ccco1	5.7%	10.5%	-4.1%	6.5%	25.5%
COc1ccc(N2C(=O)C3CCCN3C2c2cc(OC)c(OC)c(OC)c2)cc1 (stereo unspecified)	12.5%	10.7%	3.9%	4.8%	0.2%
CCOc1ccc(CCNC(=O)c2ccc(Cn3c(=O)c4cccn4c4cccnc43)cc2)cc1	11.6µM*	?	?	-5.1%	-0.8%
O=C(Nc1ccccc1)[C@@H]1CC=C[C@@H]2CCN(Cc3ccccc3)C(=O)[C@@H]21	-5.8%	-4.8%	1.0%	0.5%	-1.0%
CCOC(=O)c1ccc(N2C(=O)C3C(C2=O)C(C(=O)c2ccc(Cl)cc2)N2CCCC32)cc1 (stereo unspecified)	13.8%	-15.9%	-16.2%	-3.7%	14.1µM*
CCN1CCN(S(=O)(=O)c2ccc(Cl)c(C(=O)Nc3ccc(OC(F)F)cc3)c2)CC1	-5.6%	-21.8%	7.9%	8.91µM*	1.8%
Cc1ccccc1-c1cc(C(=O)NCc2ccc(OC(F)(F)F)cc2)n(CC2CC(c3cccnc3)=NO2)n1 (stereo unspecified)	20.6µM*	?	-25.3%	-6.9%	-2.6%
CC[N+]1=C(C)C(C)(C)c2cc(C)ccc21	10.3µM*	?	-18.1%	-32.3%	-0.9%
Cc1cccnc1NC(=O)c1sc2ccccc2c1Cl	?	-8.2%	13.1%	-7.3%	?
CCS(=O)(=O)c1cccc(C(=O)N2CCN(c3nc4c(C)ccc(Cl)c4s3)CC2)c1	11.6µM*	?	-17.9%	-41.9%	-1.5%
CCCCC(O)(c1ccc(OC)cc1)C(CN1CCOCC1)c1ccccc1 (stereo unspecified)	8.9%	0.0%	-3.3%	-2.4%	7.2%
C[n+]1ccc(/C=C/c2cccs2)cc1	2.31µM*	-29.2%	8.2µM*	-23.8%	2.0%
CC(OC(=O)c1cccs1)C(=O)NCc1cccs1 (stereo unspecified)	-5.8%	4.9%	-2.4%	5.1%	0.5%
O=[N+]([O-])c1ccc(O/N=[N+](\[O-])N2CCN(c3ncccn3)CC2)c([N+](=O)[O-])c1	nt	10µM*	nt	-91.4%	nt
CCCCn1c(NC(=S)Nc2ccccc2)nc2ccccc21	?	12.6µM*	?	-19.5%	13.5%
Cc1ccc2c(CNCc3cccs3)c(C(=O)O)n(Cc3ccc(F)cc3)c2c1	-21.8%	?	11.6µM*	-49.8%	4.2%
Cc1cc(-c2nc3ncccc3o2)ccc1NC(=O)c1ccc(Br)cc1	0.9%	0.0%	2.4%	6.8%	-0.4%
CC(=O)C12CCCCC1CC1[C@@H]3CC(C)C4=CC(=O)CC[C@]4(C)C3CC[C@@]12C (stereo partly specified)	?	-4.4%	11.9%	-14.6%	-0.4%
CCC(C(=O)NC1CCCCC1)N(Cc1cccs1)C(=O)CCC(=O)Nc1cc(C)on1 (stereo unspecified)	8.2µM*	-2.6%	-14.1%	-6.7%	-0.1%
COc1cc(NC(=O)C2CC(=O)NC3=C2C(=O)CC(C)(C)C3)c(OC)cc1Cl (stereo unspecified)	-18.9%	0.5%	-10.9%	-25.5%	-0.1%
O=C(Cc1cccs1)N/N=C/C=C/c1ccco1	13.3%	?	12.1%	-17.4%	12.6µM*
COc1ccc(CCn2c(NN)nc3c2c(=O)[nH]c(=O)n3C)cc1	-12.0%	-25.7%	-9.9%	-19.5%	20.9%
CC(/C=C(\NC(=O)c1ccccc1)C(=O)N=Nc1c(O)[nH]c2ccc(C)cc12)=C\c1ccccc1	nt	-2.6%	?	2.2%	8.91µM*
O=C(N1CCOCC1)C12CC3CC(C1)CC(c1ccccc1)(C3)C2	-16.7%	-6.4%	-4.2%	-21.3%	0.0%
CC(C)(C)OC(=O)NCCCCCc1cn([C@@H](CO)C(=O)NCCCCCCCCCCC(=O)N2CCN(C(=O)OC(C)(C)C)CC2)nn1	7.31µM*	?	?	-46.5%	-3.3%
O=C(COc1ccc2ccccc2c1Br)NNC(=O)Nc1ccccc1	-3.0%	-24.8%	2.9%	-0.2%	0.0%
COc1cc(NC(=O)c2nc3ccccc3nc2N2CCCCC2)cc(OC)c1OC	-17.5%	27.2%	-8.9%	-35.7%	10.1%

Screening data from PubChem BioAssay.
